Assay outcomes as filed in PubChem.
In the library only some 19% were active in any assay of this set; here they are far more common.
KB-V1 MDR tox: qHTS assay for MDR1-selective chemotherapeutics: Primary screen using the drug-selected MDR subline cells KB-V1; KB-V1 MDR cells viability, CellTiter-Glo, 72 h; Potency, µM (titrated, usually from 46.1 µM), most hits filed as cytotoxic; 400,000 compounds, 3.4% hits; further: nearly all actives have a fitted effect of over 60% in size
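Luminescent ATP read-out (CellTiter-Glo, 10 min) measures survival of drug-selected KB-V1 MDR cells after 72 h, 37 degrees C compound exposure. Medium: phenol-red-free DMEM, 10% FBS. Values from fitted concentration-response curves.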
HT1080 IDH1KD tx: qHTS for induction of synthetic lethality in tumor cells producing 2HG: qHTS for the HT-1080-IDH1KD cell line; 360,000 compounds, 2% hits; Potency, µM (titrated, usually from 46.1 µM), without a hit: top-dose activity, negative = toxicity, usual class: cytotoxic; HT-1080 IDH1 knockdown viability, ATP luminescence, 48 h;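 further: 0% = DMSO wells and -100% = cell-free medium wells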
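Viability of IDH1-knockdown HT-1080 fibrosarcoma cells was assessed by CellTiter-Glo after 48 h at 37 °C with titrated compound; concentration-effect curves were classified by fit quality and response size.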
HT1080NT lethal: qHTS for induction of synthetic lethality in tumor cells producing 2HG: qHTS for the HT-1080-NT fibrosarcoma cell line; 360,000 compounds, 1.6% hits; HT-1080-NT fibrosarcoma viability, CellTiter-Glo ATP luminescence, 48 h; Potency, µM (highest dose often 46.1 µM), without a hit: at the top dose activity, negative = less viability, most hits filed as cytotoxic;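 further: NT is the 2HG producing partner of a matched IDH1 knockdown line; 0% = DMSO-treated cells and -100% = media-only wells without cells; nearly all actives have a fitted effect of over 55% in size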
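750 cells/well, RPMI + 5% FBS; 2 h settle, compound pin-transfer, 48 h at 37 degrees C. CellTiter-Glo 10 min RT, luminescence. Normalized to DMSO and media-only wells.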
TDP1 cell noCPT: qHTS for Inhibitors of human tyrosyl-DNA phosphodiesterase 1 (TDP1): qHTS in cells in absence of CPT; DT40 Tdp1-/- hTDP1 cells, no CPT, ATP luminescence, 48 h; Potency, µM (series often up to 46.2 µM), for the others: at the highest dose activity change, negative = growth inhibition, usual class: inhibitors; 420,000 compounds, 15% hits; further: nearly all actives have a fitted effect of over 55% in size
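Cells were dispensed at 400 per well, compounds added by pin tool, plates incubated ≥48 hr at 37 °C, then CellTiter-Glo added for 30 min at room temperature before luminescence reading. Line: DT40 Tdp1-/- complemented with hTDP1; camptothecin omitted.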
KB-3-1 cytotox: qHTS assay for MDR1-selective chemotherapeutics: Primary screen using the parental adenocarcinoma cell KB-3-1; KB-3-1 viability, CellTiter-Glo ATP luminescence, 72 h; Potency, µM (doses to about 46.1 µM), usual class: cytotoxic; 400,000 compounds, 1.4% hits; AID 1347075, 2019; further: nearly all actives have a fitted effect of over 60% in size
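Parental KB-3-1 adenocarcinoma cells in phenol-red-free DMEM with 10% FBS were pin-treated with compounds at several concentrations, incubated 72 h at 37 °C, and viability read by CellTiter-Glo luminescence; concentration-effect curves were fitted after normalization.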
DT40 TDP1 CPT: qHTS for Inhibitors of human tyrosyl-DNA phosphodiesterase 1 (TDP1): qHTS in cells in presence of CPT; chicken DT40 Tdp1-/-;hTDP1 cells + 20 nM CPT, ATP luminescence, 48 h; Potency, µM (highest dose often 46.2 µM), for inactives: at the top dose activity change, negative = growth inhibition, most hits filed as inhibitors; 420,000 compounds, 12% hits; further: nearly all actives have a fitted effect of over 55% in size
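Chicken DT40 Tdp1-/- cells stably complemented with human TDP1 were seeded at 400 cells/well in medium containing 20 nM camptothecin, exposed to pin-transferred compounds, and grown at 37 °C for at least 48 hr. Viability was read as ATP luminescence.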
The depositor's hits bear a star; i = inactive; u = inconclusive; x = not tested or not shown. The call rests on the fitted dose curve; in most records, active means well fitted curve in the direction sought with a large enough effect; inconclusive means small, poorly fitted or top-dose-only effect, or another doubt; inactive means no such curve, though single readings can be large; an effect the other way counts as inactive or inconclusive. Unless noted, on the % scale 0 is the no-effect control and ±100 the full control effect; potency means the concentration at half of the fitted maximal effect.

SMILES	KB-V1 MDR tox	HT1080 IDH1KD tx	HT1080NT lethal	TDP1 cell noCPT	KB-3-1 cytotox	DT40 TDP1 CPT
Cc1cc(N2CCOCC2)nc2ccc(NC(=O)C3CCCCC3)cc12	i	x	x	10µM*	u	13µM*
Cc1ccc(C(=O)c2oc3ccc(Cl)cc3c2NC(=O)CN2CCN(C)CC2)cc1	i	5%	13%	21µM*	i	u
O=C(O)/C=C/C(=O)NCCC(c1ccccc1)c1ccccc1	i	5%	-12%	u	i	u
COCCNC(=O)CSc1nc(-c2ccc(F)cc2)[nH]c1-c1ccc(Cl)cc1	i	x	x	26µM*	i	u
O=C(Nc1ccc2oc(=O)ccc2c1)c1ccc(-c2cccc(Cl)c2)o1	u	16%	12%	u	i	8.2µM*
O=C(Nc1ccc(SC(F)F)cc1)c1ccc2nccnc2c1	i	-1%	u	u	u	u
O=C(NCC(c1cccnc1)N1CCN(c2ccc(F)cc2)CC1)OCc1ccccc1 (stereo unspecified)	u	-5%	-7%	15µM*	i	u
CCCCc1nc2ccccc2n2c(-c3ccc(OC)cc3)c3c(=O)n(C)c(=O)n(C)c3c12	u	x	x	18µM*	u	u
O=C(NCc1cccnc1)/C(=C\c1ccc(-c2cccc(Cl)c2)o1)S(=O)(=O)c1ccccc1	4.1µM*	u	-18%	5.2µM*	u	4.6µM*
Cc1cccc(Cn2c(=O)n(Cc3ccccc3)c(=O)c3sc4ccccc4c32)c1	i	x	x	23µM*	i	u
CC(=C/c1ccccc1)/C=N/N1CCN(Cc2ccc(C)cc2)CC1	u	3%	10%	-6%	i	-1%
CCOC(=O)N1CCN(C(=O)CSCC(=O)Nc2nc(-c3cccs3)cs2)CC1	i	u	0%	u	i	u
CCOC(=O)N1CCC(NC(=O)c2ccc3c(c2)N(Cc2ccccc2)CCS3)CC1	i	2%	12%	15µM*	u	18µM*
COc1cccc(CNC(=O)CCCC(=O)NC(C)CCc2ccccc2)c1 (stereo unspecified)	i	-1%	0%	-21%	i	-8%
Cc1ccc(-c2ccc(S(=O)(=O)N3CCN(C)CC3)cc2)cc1	13µM*	1%	-2%	-5%	i	1%
O=C1N[C@H](Cc2ccccc2)COC(=O)[C@@H](Cc2ccc(F)cc2)C/C=C\C[C@H]1CC(=O)N(CCO)Cc1ccccc1	i	-23%	u	26µM*	i	u
CC(C)CCNC(=S)Nc1ccccn1	i	1%	5%	23µM*	i	u
CCN(C(=O)c1ccco1)c1nc(-c2ccc(OC)cc2)cs1	i	0%	4%	u	i	-6%
COC(=O)C1=C(CS(=O)(=O)c2cc(Cl)ccc2OC)NC(=O)NC1c1ccccc1 (stereo unspecified)	i	x	x	u	i	-25%
C=C(C)Cn1c(C2CC(=O)N(Cc3ccccc3)C2)nc2ccccc21 (stereo unspecified)	i	-7%	-4%	u	i	u
Cc1cc2nc(-c3ccc(SCc4ccc(C#N)cc4)nc3)[nH]c2cc1C	i	u	u	23µM*	i	u
CC(C)N(Cc1ccccc1)C(=O)c1ccc2nsnc2c1	i	18%	18%	21µM*	i	u
COc1ccccc1CCN=C(N)NS(=O)(=O)c1ccc(C)c(C)c1	i	-19%	-2%	1%	i	-22%
CCN1CCN(S(=O)(=O)c2ccc(Cl)c(C(=O)N(CC(C)C)C3CCS(=O)(=O)C3)c2)CC1 (stereo unspecified)	i	2%	-9%	-11%	i	-28%
Cc1cccc(OCC(=O)NC(C)C(=O)N/N=C/c2c(OCc3ccccc3)ccc3ccccc23)c1 (stereo unspecified)	16µM*	u	u	u	u	u
SMILES	KB-V1 MDR tox	HT1080 IDH1KD tx	HT1080NT lethal	TDP1 cell noCPT	KB-3-1 cytotox	DT40 TDP1 CPT
c1ccc(OCC2CCNCC2)nc1	i	15%	8%	4%	i	0%
N#C/C(=C/c1ccc(N2CCCCC2)o1)C(=O)Nc1ccc(Cl)cc1	i	12%	5%	u	i	u
COc1ccc(-n2c(C)cc(C(=O)CN3C(=O)NC4(CCCc5sccc54)C3=O)c2C)cc1 (stereo unspecified)	i	-21%	-19%	21µM*	i	16µM*
Cc1ccc2c(CC(=O)NNC(=O)c3ccccc3O)coc2c1	i	u	u	26µM*	u	u
Cc1ccc(C(=O)NCC(c2ccco2)N2CCc3ccccc32)cc1 (stereo unspecified)	u	-4%	-7%	13µM*	i	10µM*
COc1ccc(CNc2nc(-c3ccco3)nn2C(=O)CC(C)C)cc1	x	x	x	-13%	x	-23%
COc1cc2ccccc2cc1C(=O)Nc1ccc(O)cc1	i	u	-29%	u	i	-30%
CC(=O)c1cc2c(cc1NC(=O)C1CC=CCC1C(=O)O)OCO2 (stereo unspecified)	i	12%	16%	u	i	-16%
CCOc1cc(CNCCSc2nnnn2-c2ccccc2)ccc1OC	i	x	x	10µM*	i	12µM*
O=C(Nc1cc(C(F)(F)F)ccc1N1CCOCC1)C1=NN(c2ccccc2)C(=O)CC1	i	-16%	-1%	u	i	u
C=CCSc1nnc(-c2sc(-c3ccccc3)nc2C)n1C	i	4%	14%	-22%	i	u
CCOc1ccc(NC(=O)CSc2n[nH]c(=O)n2-c2ccccc2)cc1	i	-4%	13%	-19%	i	-3%
COc1cc(C(=O)NNC(=O)c2ccccc2OCc2c(C)noc2C)cc(OC)c1OC	i	2%	1%	u	i	-15%
Cc1nc2c(C(=O)N(C)Cc3ccccc3)c[nH]n2c(=O)c1Cc1ccc(Cl)cc1	i	x	x	u	u	18µM*
N#CC(c1ccccn1)(c1ncc(C(F)(F)F)cc1Cl)N1CCOCC1 (stereo unspecified)	i	2%	2%	-10%	u	-7%
